According to ChEMBL document CHEMBL4513143, “CO-ADD screening of University of Natural Resources and Life (Austria) compounds”:
Measured potencies and affinities stand elsewhere.

Columns and labels:
Klebsiella pneumoniae = conditions: Concentration 32 ug.mL-1; ASSAY_TEST Inhibition of Bacterial Growth; detection method Absorption (OD600); MEDIA CAMHB; plate type 384well; NBS; CORNING #3640; time 18 hr
Candida albicans = conditions: 32 ug/mL
Cryptococcus neoformans = conditions: Concentration 32 ug.mL-1; ASSAY_TEST Inhibition of Fungal Growth; detection method Resazurin; Absorption (OD600-OD570); plate type 384well; NBS; CORNING #3640

Structure (SMILES)	Inhibition (Klebsiella pneumoniae) [%]	Inhibition (Candida albicans) [%]	Inhibition (Cryptococcus neoformans) [%]
CCN(CC)CC.C[C@@H](CC1O[C@H]([C@@H](O)CO)[C@@H](O)[C@H](O)[C@@H]1O)OP(=O)(O)O (stereo not given in full)	41.76	0.34	-7.83
CCN(CC)CC.O=P(O)(O)OC1C[C@@H](O)[C@H](O)[C@@H]([C@H](O)CO)O1 (stereo not given in full)	34.69	2.93	-6.2
CCN(CC)CC.C[C@H](CC1O[C@H]([C@H](O)CO)[C@@H](O)[C@H](O)[C@@H]1O)OP(=O)(O)OC[C@H]1O[C@@H](n2cnc3c(N)ncnc32)[C@H](O)[C@@H]1O (stereo not given in full)	32.34	2.8	-3.79
CC(=O)CC1O[C@H]([C@@H](O)CO)[C@@H](O)[C@H](O)[C@@H]1O (stereo not given in full)	30.36	-0.45	-7.35
CCN(CC)CC.C[C@@H](CC1O[C@H]([C@H](O)CO)[C@@H](O)[C@H](O)[C@@H]1O)OP(=O)(O)OC[C@H]1O[C@@H](n2cnc3c(N)ncnc32)[C@H](O)[C@@H]1O (stereo not given in full)	9.8	-0.9	-12.32
CCN(CC)CC.C[C@H](CC1O[C@H]([C@@H](O)CO)[C@@H](O)[C@H](O)[C@@H]1O)OP(=O)(O)OC[C@H]1O[C@@H](n2cnc3c(N)ncnc32)[C@H](O)[C@@H]1O (stereo not given in full)	21.04	-0.71	-12.97
CCN(CC)CC.C[C@H](CC1O[C@H]([C@@H](O)CO)[C@@H](O)[C@H](O)[C@@H]1O)OP(=O)(O)O (stereo not given in full)	38.35	1.33	-5.02
CCN(CC)CC.C[C@@H](CC1O[C@H]([C@@H](O)CO)[C@@H](O)[C@H](O)[C@@H]1O)OP(=O)(O)OC[C@H]1O[C@@H](n2cnc3c(N)ncnc32)[C@H](O)[C@@H]1O (stereo not given in full)	27.9	0.32	-9
N.O=C(O)C1(O)C[C@@H](O)[C@H](O)[C@@H]([C@@H](O)CO)O1 (stereo not given in full)	28.17	3.34	-12.91
OC[C@@H](O)[C@H]1OC(O)C[C@@H](O)[C@@H]1O (stereo not given in full)	30.82	4.53	-12.95
